SW480 rerep: inducers of DNA re-replication in SW480 colon cancer cells; hit rate 1.8% among 340,000; SW480 DNA re-replication, Hoechst DNA content imaging, 48 h; Potency, µM (titrated, usually from 46.1 µM), most hits filed as activators; also: nearly all actives have a fitted effect of over 55% in size
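Per well, 250 cells were exposed to pinned compound for 48 hr. Nuclear DNA was visualised with Hoechst (40 min, 37 C) and total object intensity recorded by fluorescence scanning.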
MCF10A rereplic: DNA re-replication induction in MCF 10a cells; MCF 10A DNA re-replication, Hoechst nuclear intensity, 48 h; Potency, µM (top dose mostly 46.1 µM), most hits filed as activators; hit rate 2.9% among 350,000; AID 624296; also: nearly all actives have a fitted effect of over 50% in size
Mito fusion yeast: inhibitors of mitochondrial division or activators of mitochondrial fusion; Potency, µM (highest dose often 46.1 µM), actives largely listed as activators; hit rate 0.23% among 320,000; S. cerevisiae fusion-defective mutant growth rescue, CellTiterGlo 48 h; also: nearly all actives have a fitted effect of over 45% in size
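Temperature-sensitive fusion-defective S. cerevisiae (e.g. fzo1-1, mgm1-5) were grown with compound in YPEG medium (3% ethanol, 3% glycerol) for 48 hours at 37C. Growth rescue was measured as viability by CellTiterGlo luminescence after 10 minutes at ambient.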
Integrin act MD: activates integrin-mediated alleviation for muscular dystrophy. alpha7betagal myoblasts, beta-gal FDG fluorescence, 48 h. AID 624291. hit rate 0.064% among 350,000. Potency, µM (series often up to 38.3 µM), usual class: activators; also: nearly all actives have a fitted effect of over 60% in size
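Alpha7betagal+/- myoblasts (passage 13) were plated 16-24 hr, then exposed to compounds (1:260 dilution of DMSO stock) for 48 hours at 37C. After MPER lysis, β-galactosidase reporter activity was read as FDG fluorescence (ex 480/em 540) after 30 minutes.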
AT treatment: potential ataxia-telangiectasia treatments restoring KAP-1 phosphorylation; F2112 A-T fibroblasts, KAP-1 phosphorylation AlphaLISA; neocarzinostatin DNA damage 30 min before lysis; Potency, µM (doses to about 57.5 µM), hits mostly activators; hit rate 0.19% among 320,000; AID 485349; also: nearly all actives have a fitted effect of over 45% in size
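ATM-like activity read as KAP-1 phosphorylation via AlphaLISA donor/acceptor antibody pairs after lysis and 6 hr at 25C. Cells were ATM-null patient fibroblasts (F2112, hTERT), dosed 60 min, then exposed to the DSB inducer NCS for 30 min.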
Numbers stand for hits; – = inactive; ? = inconclusive; · = no result shown; [ ] = remark or other dose. The list is not random: actives were taken first. Their share in the collection is about 4.2%. Calls follow the shape of the dose curve; as a rule, active = well fitted activation curve with a large enough effect; inconclusive = small, poorly fitted or top-dose-only effect; inactive = no such curve, though single readings can be large or run the other way.

SMILES | SW480 rerep | MCF10A rereplic | Mito fusion yeast | Integrin act MD | AT treatment
CC(=O)N1N=C(c2ccco2)CC1c1cccs1 (stereo not drawn) | – | – | – | – | –
COc1ccccc1/C=C/C(=O)c1ccc(Cl)cc1 | ? | ? | – | – | –
CC1=CC(C)(C)N(S(=O)(=O)c2ccc(C)cc2)c2cc(C)ccc21 | 7.31µM | ? | – | – | ·
COc1ccc(NC(=O)CCS(=O)(=O)c2ccccc2Cl)cc1S(=O)(=O)Nc1ccc(Cl)cc1 | ? | 16µM | – | – | –
COC(=O)CS(=O)(=O)c1cc(Br)cc2c1N(C(C)=O)CC2 | – | – | – | – | –
CC(=O)Nc1sc(C)c(C)c1C(=O)OCC(=O)Nc1cccc(C)c1 | ? | 8.2µM | · | – | –
CSc1nc2ncc(-c3ccsc3)c(N)n2n1 | – | – | – | – | –
Nc1ccn([C@@H]2O[C@H](CNCc3ccc(OCC(=O)Nc4nccs4)cc3)[C@@H](O)[C@H]2O)c(=O)n1 | · | · | · | – | ·
Cc1cc(/C=C(\C#N)C(=O)NCCc2c[nH]c3ccccc23)c(C)n1C | – | – | – | – | –
CCCCOc1ccc(S(=O)(=O)NNC(=O)c2cc3ccccc3o2)cc1 | – | ? | 11µM | – | –
COc1cccc(N2CCN(C(=O)c3ccc(CS(=O)c4ccccc4Cl)o3)CC2)c1 (stereo not drawn) | 0.52µM | – | – | – | –
Cc1ccc2c(CC(=O)OCC(=O)N(CC(C)C)c3c(N)n(Cc4ccccc4)c(=O)[nH]c3=O)coc2c1 | 6.5µM | ? | – | – | –
CCOC(=O)N1CCN(c2nc(-c3ccccc3)c3cc(C)ccc3n2)CC1 | ? | 4.1µM | – | – | ?
COc1cc(/C=C(\C#N)c2nc3ccccc3[nH]2)cc(Br)c1OCc1ccc(F)cc1 | ? | 8.2µM | – | – | –
CN(C)c1ncnc2c1nnn2C1OC(CO)C(O)C1O (stereo not drawn) | · | · | · | – | ·
CC(=O)Oc1cc2cccc(OC(C)=O)c(=O)c2c(OC(C)=O)c1OC(C)=O | – | – | – | – | –
O=[N+]([O-])c1ccc2c(c1N1CCCCC1)=NC1(CCCCC1)[N+]=2[O-] | ? | ? | – | – | –
CN(Cc1ccccc1)CC(O)COc1ccc(CNCc2ccc(Cl)s2)cc1 (stereo not drawn) | 21µM | 16µM | – | – | –
N#Cc1ccccc1Cn1cc(/C=C/[N+](=O)[O-])c2ccccc21 | ? | 4.1µM | – | – | –
CC(C)(C)c1csc(NC(=O)c2ccc(Cl)s2)n1 | ? | ? | – | – | –
COc1ccc(OC)c(-c2cc(C(=O)N/N=C/c3ccc(F)cc3)c3ccccc3n2)c1 | – | ? | · | – | ·
C=CCN1C=CC(=O)[C@@H](OC(=O)Nc2ccc(Br)cc2)[C@H]1c1ccccc1Br | – | ? | · | – | ·
O=C(Nc1ccc(N2CCOCC2)cc1)Nc1ccc2nc(-c3ccco3)c(-c3ccco3)nc2c1 | – | 9.2µM | – | – | –
CCC(C)C(=O)Nc1nccs1 (stereo not drawn) | 1.5µM | – | – | – | –
CCOC(=O)c1cccc(Nc2nc(-c3cccnc3)nc3ccccc23)c1 | ? | 23.1µM | – | – | –
SMILES | SW480 rerep | MCF10A rereplic | Mito fusion yeast | Integrin act MD | AT treatment
CC(C)CC[n+]1ccn(-c2nc3ccccc3nc2[N-]S(=O)(=O)c2ccccc2)c1 | – | – | – | – | –
O=C1N/C(=N/NC(=O)c2cccc3ccccc23)S/C1=C\c1ccccc1OCc1ccccc1 | – | 23µM | – | – | –
COc1ccc(S(=O)(=O)N2c3cc(Cl)ccc3Oc3nc4ccccc4nc32)cc1 | 2.1µM | 1µM | – | – | –
Cc1cc(C(=O)NCCCN2CCN(c3cc(Cl)ccc3C)CC2)n(-c2ccccc2)n1 | ? | ? | – | – | –
CCOC(=O)/C(C#N)=C1/C=C(C)NC(c2ccccc2O)=N1 | – | 6.5µM | – | – | –
CN(C)c1cccc(NC(=O)c2ccco2)c1 | – | – | ? | – | –

Screening data: PubChem BioAssay, National Center for Advancing Translational Sciences (NCATS)
